# Test results as given in the supplement of paper PMC6522484.
# ± gives the standard deviation of the averaged measurements.
# Experiments:
# DLD1 [1] = assay: cell viability (CellTiter-Glo) relative to plate median (fraction of plate median); higher = more viable cells; conditions: 5 µM; treatment time 24 h; reporter: 7TFP
# Method in brief: (§1)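 Stable lentiviral TCF/Wnt firefly luciferase reporters (7TFP or TCF4/Wnt) were present in the colorectal cancer cell lines used. These cells received library compounds at a final 5 µM for 24 h, and parallel plates were read for firefly luciferase or CellTiterGlo luminescence. Each well was normalised to the plate median, and the value reported is the mean of two independent replicates.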
# HCT116 = assay: as above; conditions: 5 µM; treatment time 24 h; reporter: TCF4/Wnt
# Method in brief: as §1
# SW480 [2] = assay: as above; conditions: 5 µM; treatment time 24 h; reporter: 7TFP
# Method in brief: as §1
# DLD1 [3] = assay: TCF/Wnt firefly luciferase reporter signal relative to plate median (fraction of plate median); higher = higher Wnt reporter signal; conditions: 5 µM; treatment time 24 h; reporter: 7TFP
# Method in brief: as §1
# SW480 [4] = assay: as above; conditions: 5 µM; treatment time 24 h; reporter: 7TFP
# Method in brief: as §1
Compound,cell viability (DLD1 [1]),cell viability (HCT116),cell viability (SW480 [2]),TCF/Wnt firefly luciferase reporter signal (DLD1 [3]),TCF/Wnt firefly luciferase reporter signal (SW480 [4])
C[C@@H]1[C@H](O)[C@@H](C)/C=C/C=C/C=C/C=C/C=C/C=C/C=C/[C@H](O[C@@H]2O[C@H](C)[C@@H](O)[C@H](N)[C@@H]2O)C[C@@H]2O[C@](O)(C[C@@H](O)C[C@@H](O)[C@H](O)CC[C@@H](O)C[C@@H](O)CC(=O)O[C@H]1C)C[C@H](O)[C@H]2C(=O)O,1.04 ± 0.076,1 ± 0.096,1.02 ± 0.089,1.06 ± 0.14,1.01 ± 0.018
OCc1ccccc1O[C@@H]1O[C@H](CO)[C@@H](O)[C@H](O)[C@H]1O,0.971 ± 0.098,0.971 ± 0.056,0.969 ± 0.0042,0.862 ± 0.099,0.967 ± 0.042
C=C(C)[C@H]1C(=O)[C@H]2O[C@@]2(C)C(=O)[C@@H](O)[C@H](C(=C)C)CCC2=C[C@H]1OC2=O [bipinnapterolide A],1.17 ± 0.071,1.04 ± 0.092,1.01 ± 0.033,0.971 ± 0.042,0.913 ± 0.12
